An excerpt weighted towards active compounds, which were near 12% of everything screened.
JMJD2A Tudor – inhibitors of human JMJD2A Tudor domain; AlphaScreen JMJD2A-Tudor / H3K4me3 peptide binding; Potency, µM (highest dose often 114 µM), actives largely listed as inhibitors; actives 4.4% (n = 390,000); AID 504339; note: nearly all actives have a fitted effect of over 50% in size
BAZ2B inh – BAZ2B (human) inhibition | Q9UIF8 | AlphaScreen BAZ2B-H3K14Ac peptide displacement | Potency, µM (titrated, usually from 114 µM), actives largely listed as inhibitors | actives 4.4% (n = 360,000) | AID 504333; note: nearly all actives have a fitted effect of over 60% in size
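AlphaScreen displacement of biotin-H3(5-23)K14Ac peptide (50 nM final) from BAZ2B (50 nM final) in PBS pH 7.4, 0.01% Tween-20; complex preformed 30 min RT, then compounds (top 110 uM) 30 min RT, beads 20 min dark.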
HP1b binding inh – HP1-beta chromodomain-methylated histone interaction inhibition | Potency, µM (doses to about 114 µM), usual class: inhibitors | AlphaScreen HP1-beta / biotin-H3K9me3 peptide binding | actives 0.56% (n = 390,000) | P83916; note: nearly all actives have a fitted effect of over 70% in size
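AlphaScreen: HP1-beta (50 nM) preformed 30 min with biotin-H3(1-18)K9me3 peptide (50 nM) in PBS pH 7.4, 0.01% Tween-20. Compound added for 30 min at RT, then streptavidin donor/nickel chelate acceptor beads (10 ug/mL) for 30 min.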
Sfp PPTase inh – inhibitors of Bacillus subtilis Sfp phosphopantetheinyl transferase; AID 1490; Q9F4F7; Biochemical Sfp PPTase activity, qHTS; actives 3.5% (n = 310,000); Potency, µM, usual class: inhibitors;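 note: the enzyme is Sfp with the accession as filed and its product quenches rhodamine fluorescence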
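Compounds were incubated with enzyme (final 15 nM) for 15 min at room temperature before substrate addition started the reaction. Fluorescence at 525 nm excitation, 598 nm emission was recorded immediately and after 30 minutes.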
G9a inh – inhibitors of human histone lysine methyltransferase G9a | Q96KQ7 | G9a H3K9 monomethylation, AlphaScreen, 2 h | Potency, µM (series often up to 102 µM), most hits filed as inhibitors | actives 8.8% (n = 350,000) | AID 504332; note: nearly all actives have a fitted effect of over 75% in size
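Methyltransferase reactions run at room temperature for 2 h (20 nM enzyme, 500 nM biotin-H3K9 peptide, 20 uM SAM) after a 15 min compound preincubation; product detected by AlphaScreen beads and anti-H3K9me1 antibody.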
L3MBTL1 inh – inhibitors of human L3MBTL1 | Q9Y468 | AlphaScreen L3MBTL1–H3K9me1 peptide binding | Potency, µM (top dose mostly 57.1 µM), hits mostly inhibitors | actives 0.66% (n = 230,000) | AID 485360; note: nearly all actives have a fitted effect of over 60% in size
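Read-out is AlphaScreen signal from streptavidin donor and nickel chelate acceptor beads (10 ug/mL final each) bridging L3MBTL1 (50 nM) and biotinylated K9-monomethylated H3(1-15) peptide (75 nM), after 30 min compound exposure at room temperature.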
Numbers stand for hits; – = inactive; ? = inconclusive; · = not tested or not shown; [ ] = remark or other dose. Calls come from the whole dose curve; as a rule, active = well fitted curve in the direction sought with a large enough effect; inconclusive = small, poorly fitted or top-dose-only effect, or another doubt; inactive = no such curve, though single readings can be large; an effect the other way counts as inactive or inconclusive.

SMILES	JMJD2A Tudor	BAZ2B inh	HP1b binding inh	Sfp PPTase inh	G9a inh	L3MBTL1 inh
Nc1c(C(=O)c2cccs2)oc2ccccc12	–	–	–	–	–	–
Nc1nc2ccccc2n1C(=O)c1ccccc1	–	79µM	–	–	·	–
Cc1ccc(S(=O)(=O)Nc2ccc(O)c3cccnc23)cc1	?	–	–	–	?	·
O=C1CSC(=S)N1/N=C/c1cc(Br)c(O)c(Br)c1	16µM	35µM	–	?	40µM	·
COc1ccc(C(=O)N/N=C(\C)c2ccc3c(c2)C2C=CCC2C(c2ccccc2)N3)cc1 (stereo unspecified)	?	?	–	79.4µM	7.94µM	–
Nc1nc(Cl)nc2c1ncn2C1OC(CO)C(O)C1F (stereo unspecified)	·	·	·	–	·	·
COc1ccc(Nc2oc(COc3ccccc3F)nc2C#N)cc1	?	?	–	–	35µM	–
CCC(CC)C(=O)Nc1cccc(-c2nc3cccnc3s2)c1	–	–	–	·	–	·
COc1ccc(CCNC(=O)CSc2cn(CCNC(=O)c3ccccc3F)c3ccccc23)cc1OC	–	–	–	·	–	·
COc1cccc(NC(=O)C2CCCN(S(=O)(=O)c3ccc4[nH]c(=O)ccc4c3)C2)c1 (stereo unspecified)	–	–	–	·	–	·
O=C(NC1CCCc2ccccc21)c1cccnc1 (stereo unspecified)	–	–	–	–	–	–
CC(C)(C)OC(=O)N/N=C\c1ccc(OC(=O)c2ccco2)cc1	31.6µM	–	–	–	–	·
C=CCn1c(CC#N)nnc1N1CCOCC1	?	50µM	–	–	?	–
COc1ccc(O)c(/C=c2/sc3nc4cc(C)c(C)cc4n3c2=O)c1	?	–	?	8.91µM	2.51µM	–
Cc1sc2ncnc(N/N=C/c3ccccc3O)c2c1C	?	35µM	–	–	–	?
O=C1[C@H]2[C@H]3[C@H](O)[C@H](O)C/C(=N\OC[C@@H](O)COCc4ccco4)[C@@H]3CC[C@H]2C(=O)N1c1ccc(F)cc1F	·	–	·	–	50.1µM	–
O=C(O)c1ccc(N2C(=O)c3cccc4c(C(=O)O)ccc(c34)C2=O)cc1	45µM	50µM	79µM	–	13µM	3.5µM
Cc1cc(=O)n(CC(=O)O)c2ccccc12	–	–	–	–	–	–
CCOc1cc(C2C(C(=O)c3ccco3)=C(O)C(=O)N2CCc2ccccc2)ccc1O (stereo unspecified)	?	?	–	–	?	–
O=C(NCc1cccc(F)c1)c1ccc(NC(=O)c2nsc3ccccc23)cc1	–	–	–	·	–	·
O=C(Nc1cc(C(F)(F)F)ccc1N1CCCC1)c1ccc2c(c1)OCO2	–	–	–	–	45µM	–
CN1CCN(CC(=O)Nc2nnc(-c3cccs3)s2)CC1	11.2µM	–	–	–	?	–
N#CC1=C(N)Oc2ccc3ccccc3c2C1c1cccnc1 (stereo unspecified)	–	–	–	–	44.7µM	–
COc1ccc(CCNc2oc(COc3ccc(Cl)cc3)nc2C#N)cc1OC	?	20µM	–	·	?	·
O=C(N/N=C/c1cc([N+](=O)[O-])ccc1O)c1ccncc1	22.4µM	10µM	–	–	·	?
SMILES	JMJD2A Tudor	BAZ2B inh	HP1b binding inh	Sfp PPTase inh	G9a inh	L3MBTL1 inh
C=CCN1c2ccccc2[C@]23C[C@@H](C(=O)OC)N(S(=O)(=O)c4c(C)noc4C)C2=NC(C(=O)OC)=C(C(=O)OC)[C@H]13	·	·	·	–	·	·
Nc1nc(CN2CCC(Cc3ccccc3)CC2)nc(Nc2ccccc2)n1	?	–	–	–	–[12.7 µM]	·
COc1ccc(OC)c(-c2csc(NC(=O)Cc3cc(OC)c(OC)c(OC)c3)n2)c1	–	–	–	–	–	·
COc1ccc(-n2c(C)cc(/C=C3\SC(=S)NC3=O)c2C)cc1	–	–	–	–	·	–
COc1ccc(N2CCN(C(=O)COC(=O)c3ccc(C)o3)CC2)cc1	–	–	–	·	50µM	–
C/C(=N\OCc1nc2ccccc2c(=O)n1/N=C/c1cc(C)cc([N+](=O)[O-])c1O)c1ccccc1	–	7.9µM	–	–	·	?
COc1cccc(C(=O)Nc2ccc(NC(C)=O)cn2)c1	–	–	–	–	–	–
CCCOC(=O)C1=C(C)NC2=C(C(=O)CCC2)C1c1ccc(N(C)C)cc1 (stereo unspecified)	–	–	–	–	39.8µM	–
